Screening results (PubChem BioAssay)
Sfp PPTase inh = qHTS Assay for Inhibitors of Bacillus subtilis Sfp phosphopantetheinyl transferase (PPTase); 4'-phosphopantetheinyl transferase ffp (Bacillus subtilis), Q9F4F7; Biochemical Sfp PPTase activity, qHTS; Potency, µM, most hits filed as inhibitors; 310,000 compounds, 3.5% hits; AID 1490, 2009;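 note: the enzyme is Sfp with the accession as filed and its product quenches rhodamine fluorescence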
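Fluorescence-quenching assay with 15 nM Sfp, 5 uM rhodamine-CoA and 12.5 uM BHQ-2-labelled ybbR peptide in pH 7.6 Hepes/MgCl2 buffer. Enzyme was pre-incubated with compound for 15 min at room temperature. Rate was taken from the 30-min fluorescence change (525/598 nm).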
HP1b binding inh = HTS for Inhibitors of HP1-beta Chromodomain Interactions with Methylated Histone Tails; AlphaScreen HP1-beta / biotin-H3K9me3 peptide binding; Potency, µM (highest dose often 114 µM), hits mostly inhibitors; 390,000 compounds, 0.56% hits; note: nearly all actives have a fitted effect of over 70% in size
Target sequence (P83916 whole entry, looked up): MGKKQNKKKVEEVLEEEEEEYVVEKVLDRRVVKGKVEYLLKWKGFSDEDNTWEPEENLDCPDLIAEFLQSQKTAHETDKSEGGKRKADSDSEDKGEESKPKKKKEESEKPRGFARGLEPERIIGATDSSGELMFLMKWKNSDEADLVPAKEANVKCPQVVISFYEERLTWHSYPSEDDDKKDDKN
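Compound inhibition of the preformed complex between 50 nM HP1-beta and 50 nM biotinylated H3K9me3 peptide was read by AlphaScreen. Buffer was PBS pH 7.4 with 0.01% Tween-20. Incubations ran 30 min at room temperature, with 10 ug/mL donor/acceptor beads.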
BAZ2B block = qHTS Assay for Inhibitors of BAZ2B; Bromodomain adjacent to zinc finger domain protein 2B (Homo sapiens), Q9UIF8; AlphaScreen BAZ2B-H3K14Ac peptide displacement; Potency, µM (doses to about 114 µM), most hits filed as inhibitors; 360,000 compounds, 4.4% hits; AID 504333, 2011; note: nearly all actives have a fitted effect of over 60% in size
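Protein-peptide AlphaScreen: BAZ2B 50 nM, b-H3K14Ac 50 nM, 1x PBS pH 7.4 + 0.01% Tween-20. Preincubation 30 min RT; cpd 30 min RT (top 110 uM); beads 20 min RT, light-protected.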
JMJD2A Tudor = qHTS Assay for Inhibitors of JMJD2A-Tudor Domain; 390,000 compounds, 4.4% hits; AID 504339, 2011; Lysine-specific demethylase 4A (Homo sapiens), O75164; Potency, µM (highest dose often 114 µM), most hits filed as inhibitors; AlphaScreen JMJD2A-Tudor / H3K4me3 peptide binding; note: nearly all actives have a fitted effect of over 50% in size
G9a inh = qHTS Assay for Inhibitors of Histone Lysine Methyltransferase G9a. Potency, µM (titrated, usually from 102 µM), hits mostly inhibitors. 350,000 compounds, 8.8% hits. G9a H3K9 monomethylation, AlphaScreen, 2 h. Histone-lysine N-methyltransferase EHMT2 (Homo sapiens), Q96KQ7. AID 504332, 2011; note: nearly all actives have a fitted effect of over 75% in size
Target sequence (Q96KQ7 913-1193 limits assumed): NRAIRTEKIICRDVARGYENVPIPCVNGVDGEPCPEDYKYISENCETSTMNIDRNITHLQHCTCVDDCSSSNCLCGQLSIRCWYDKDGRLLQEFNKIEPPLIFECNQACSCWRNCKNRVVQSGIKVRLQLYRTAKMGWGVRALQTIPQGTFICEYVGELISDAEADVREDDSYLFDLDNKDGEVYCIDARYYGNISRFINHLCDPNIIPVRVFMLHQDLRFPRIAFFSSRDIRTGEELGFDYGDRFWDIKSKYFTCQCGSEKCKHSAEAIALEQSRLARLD
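Signal arises when biotinylated H3K9 peptide, once monomethylated, bridges streptavidin donor and antibody-captured acceptor beads. Enzyme at 20 nM was preincubated 15 min with test compounds; peptide 500 nM and SAM 20 uM then reacted for 2 h.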
Of the large screens only hits and unclear results are named; the others gave an inactive call; ! = not active in a repeat. Most compounds without a hit are left out; they make up all but 12% or so of the library. Calls come from the whole dose curve; as a rule, active = well fitted curve in the direction sought with a large enough effect; inconclusive = small, poorly fitted or top-dose-only effect, or another doubt; inactive = no such curve, though single readings can be large; an effect the other way counts as inactive or inconclusive.

O=C(COC(=O)c1ccccc1[N+](=O)[O-])Nc1cc(S(=O)(=O)N2CCOCC2)ccc1N1CCCC1	none
COC(=O)C1(CCSC)NC(c2ccccc2F)C2C(=O)N(c3ccc4c(c3)OCCO4)C(=O)C21 (centres undefined)	none
O=C(O)Cc1sc(Nc2ccccc2)nc1-c1cccs1	Sfp PPTase inh 50.1µM
COC(Cc1n[nH]c(=S)n1-c1ccc(Cl)cc1)OC	JMJD2A Tudor 14µM, G9a inh inconclusive
O=C(NC1CCCCCC1)c1ccc(OCC2CCCO2)cc1 (centres undefined)	none
COc1cc(SC)ccc1C(=O)N1CCN(c2ccc(O)cc2)CC1	Sfp PPTase inh 56µM, HP1b binding inh inconclusive, JMJD2A Tudor inconclusive, G9a inh 16µM (no result: BAZ2B block)
CC(C)(C)c1ccc(C2NC(=O)c3n[nH]c(-c4cccs4)c32)cc1 (centres undefined)	none (no result: Sfp PPTase inh, BAZ2B block)
O=C(NCCCNC(=O)c1ccco1)c1ccco1	none
CC(Sc1nnc(-c2ccc(O)cc2)o1)C(=O)Nc1cccc2ccccc12 (centres undefined)	G9a inh 12.6µM
COc1ccc(CCNC(=O)CSc2ccc3ccccc3c2)cc1OC	G9a inh 25.1µM
CC1(C)C2CCC(C2)C1(C)NC(=O)CN1CCN(Cc2ccccc2)CC1 (centres undefined)	Sfp PPTase inh inconclusive, HP1b binding inh 16µM, BAZ2B block 28µM, JMJD2A Tudor 1.4µM, G9a inh 5.6µM
CCS(=O)(=O)c1ccc2oc(SCC(=O)NC34CC5CC(CC(C5)C3)C4)nc2c1	BAZ2B block 56.2µM
O=C(/C=C/c1ccccc1)NNc1ccc(Cl)cc1	BAZ2B block inconclusive, G9a inh 8.91µM
COc1ccc(C2C(C(=O)c3ccc(C)o3)=C(O)C(=O)N2CC2CCCO2)cc1OC (centres undefined)	BAZ2B block inconclusive (no result: G9a inh)
O=C(Nc1ccc2oc(=O)c(C(=O)O)cc2c1)Oc1ccccc1	none (no result: Sfp PPTase inh, BAZ2B block, G9a inh)
CCOc1ncccc1C(=O)Nc1cc(S(=O)(=O)N2CCCCC2)ccc1OC	G9a inh 10µM (no result: Sfp PPTase inh)
Cc1ccc(C2=C(O)c3ccccc3C(=O)C2=O)cc1	BAZ2B block inconclusive (no result: G9a inh)
CC(C)n1nc(CC(=O)O)c2ccccc2c1=O	none
CN(C)S(=O)(=O)c1ccc(C(=O)Nc2nc(-c3cc4ccccc4o3)cs2)cc1	none
Cc1ccc(S(=O)(=O)N/N=C\c2cc([N+](=O)[O-])ccc2Cl)cc1	G9a inh 2.8µM
Cc1ccccc1/C=N/Nc1ccc(Cl)nn1	G9a inh 10µM
O=C(COc1ccc([N+](=O)[O-])cc1)Nc1nc2c(s1)CCCC2	none (no result: Sfp PPTase inh)
N#Cc1c(-c2cccnc2)c2c([nH]c1=O)-c1ccccc1OC2	G9a inh inconclusive
Cc1ccc(-c2cc(-c3ccc(Cl)cc3)c(C#N)c(N)n2)o1	Sfp PPTase inh 8.9µM, BAZ2B block 56µM, JMJD2A Tudor 79µM, G9a inh 5.6µM
COc1ccc(C(=O)CCC(=O)N2CCN(c3ccc([N+](=O)[O-])cc3)CC2)cc1	none
COCCCNC(=O)N1[C@H](c2cccs2)[C@@H](C)C(=O)[C@@H](C)[C@@H]1c1cccs1	none (no result: Sfp PPTase inh)
CCOC(=O)C1CCN(C(=O)c2cc3cc(F)ccc3[nH]2)CC1	none
Cc1ccc(/C=C/S(=O)(=O)NCC(=O)OCC(=O)Nc2c(F)cccc2F)cc1	G9a inh 20µM (no result: Sfp PPTase inh)
Cc1cnc(CN(C)C(=O)c2cc(COc3c(F)cccc3F)on2)[nH]1	none
O=C(N/N=C/c1cc(Br)cc(Br)c1O)c1cccc(N2CCCC2=O)c1	BAZ2B block inconclusive, JMJD2A Tudor 89.1µM
CN(Cc1ccccc1)C(=O)[C@H]1CCC(=O)N1Cc1ccco1	Sfp PPTase inh inconclusive, G9a inh 44.7µM
Cc1c(NC(=O)COC(=O)COc2ccc(Nc3ccccc3)cc2)c(=O)n(-c2ccccc2)n1C	BAZ2B block inconclusive, G9a inh 50µM
Cc1nnc(SCC(=O)Nc2ccc(N3CCOCC3)cc2)o1	G9a inh 50µM
CCC1CCCCN1S(=O)(=O)c1ccc(C(=O)Nc2nnc(-c3ccccc3Cl)o2)cc1 (centres undefined)	none
C=CCSc1nnc(-c2cnn(-c3ccccc3)c2-n2cccc2)n1C	none
CN(C)CCNC(=O)COc1cccc(Cl)c1	BAZ2B block inconclusive, G9a inh 22.4µM
